Compound activity: PubChem, National Center for Advancing Translational Sciences (NCATS)
FBPA Giardia inh: blocks Giardia fructose-bisphosphate aldolase activity; A8B2U2; purified Giardia FBPA; Potency, µM (series often up to 59.6 µM), for the others: top-dose activity, negative = inhibition, most hits filed as inhibitors; 290,000 tested, 0.71% active; AID 2451; also: potency is read from the fitted curve at half-maximal effect; nearly all actives have a fitted effect of over 55% in size
Target sequence (A8B2U2 whole entry, looked up): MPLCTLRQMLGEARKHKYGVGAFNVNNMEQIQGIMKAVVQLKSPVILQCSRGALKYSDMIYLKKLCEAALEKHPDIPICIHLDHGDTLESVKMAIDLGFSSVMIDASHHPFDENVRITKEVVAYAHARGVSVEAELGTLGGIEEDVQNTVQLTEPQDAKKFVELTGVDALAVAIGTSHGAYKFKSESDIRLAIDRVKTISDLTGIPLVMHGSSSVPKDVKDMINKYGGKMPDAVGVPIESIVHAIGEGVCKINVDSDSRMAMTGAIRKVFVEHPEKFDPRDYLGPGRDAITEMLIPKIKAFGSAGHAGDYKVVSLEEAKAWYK
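40 nM FBPA preincubated 10 min at RT with compound (up to 57.5 uM final), then substrate plus GAPDH/TPI/NAD/arsenate coupling and diaphorase/resazurin added. Fluorescence read after 20 min at RT, 525/598 nm.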
Pf growth 96h: inhibits malaria parasite growth, 96 h; P. falciparum luciferase reporter growth, 96 h; Potency, µM (doses to about 28.7 µM), without a hit: at the highest dose activity change, negative = inhibition, usual class: inhibitors; 320,000 tested, 6.9% active; AID 504834; also: potency is read from the fitted curve at half-maximal effect
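Erythrocytes infected with luciferase-expressing P. falciparum were dispensed at 2% hematocrit and 0.05% parasitemia (final), then incubated with compounds 96 hours at 37 C in 5% CO2. Luminescence after detection reagent addition reported growth.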
Sm TGR block: blocks Schistosoma mansoni thioredoxin glutathione reductase; Q962Y6; purified TGR, DTNB reduction, TNB absorbance 405 nm; Potency, µM (titrated, usually from 114 µM), without a hit: at the top dose activity change, negative = inhibition, actives largely listed as inhibitors; 360,000 tested, 3% active; AID 485364; also: potency is read from the fitted curve at half-maximal effect; nearly all actives have a fitted effect of over 60% in size
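Kinetic colorimetric format: TGR-catalysed, NADPH-driven DTNB reduction monitored via TNB absorbance. Enzyme dispensed at 20 nM; compound exposure 15 min at room temperature before reaction start.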
HCMV inh: blocks human cytomegalovirus replication | activity change, negative = inhibition, % at 57.5 µM | HFF cells, HCMV-luciferase reporter, 72 h; hits give low values | 410,000 tested, 4.5% active; in the data active = activity change below about -60%; inconclusive = no clear call, values can overlap the other calls; inactive = above about -39%
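After 16 h attachment at 37C, HFF cells received test compound and HCMV-luciferase (1 PFU/cell); reporter luminescence read 72 h later, data normalized against buffer-only and known inhibitor Salinomycin.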
Pf growth 48h: P. falciparum growth inhibition at 48 hours (one generation). AID 504832. P. falciparum luciferase growth in erythrocytes, 48 h. 310,000 tested, 5.9% active. Potency, µM (highest dose often 28.7 µM), inactives show top-dose activity change, negative = inhibition, usual class: inhibitors; also: potency is read from the fitted curve at half-maximal effect
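Luciferase-expressing parasites in RBCs, 2% Hct / 0.1% parasitemia final; RPMI 1640 + 0.5% Albumax; 37 C, 5% CO2, one generation; luminescence read-out, lower signal = inhibition.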
An asterisk follows results filed as active; i = inactive; ? = inconclusive; nt = no result shown. The list is not random: actives were taken first. Their share in the collection is about 14%. Unless noted, calls follow the shape of the dose curve; as a rule, active = well fitted curve in the direction sought with a large enough effect; inconclusive = small, poorly fitted or top-dose-only effect, or another doubt; inactive = no such curve, though single readings can be large; an effect the other way counts as inactive or inconclusive. % is scaled to controls: 0 for no effect and ±100 for the full control effect.

SMILES	FBPA Giardia inh	Pf growth 96h	Sm TGR block	HCMV inh	Pf growth 48h
Cc1ccc(C(C)C)c(OCC(=O)NS(=O)(=O)c2ccc(Cl)cc2)c1	nt	0%	-15%	-9	2%
COc1ccccc1C(=O)NC(=O)COC(=O)c1cnc(C)cn1	nt	40%	-7%	-23	2%
CC1(C)Cc2c(c(-c3ccco3)[nH]c(=O)c2C#N)CS1	18µM*	-5%	32µM*	6	4%
O=C1c2ccccc2C(Nc2ccc(S(=O)(=O)N3CCOCC3)cc2)N1Cc1ccco1 (centres undefined)	9%	8.3µM*	?	?	nt
C#CCOCCOCCOCCNc1nc(N2CCN(C(=O)[C@H](CCCCN)n3cc(CCCC)nn3)CC2)nc(N2CCN(C(=O)[C@H](Cc3ccc(O)cc3)n3cc(CCO)nn3)CC2)n1	20%	-25%	35µM*	nt	-3%
CCCC(=O)NC(C)c1nc2ccccc2n1CC (centres undefined)	1%	17%	3%	-3	5%
O=C(O)COc1ccccc1/C=N/NC(=O)C(O)c1ccccc1 (centres undefined)	-8%	-42%	4%	19	5%
O=C1C2CCCN2C(c2ccccc2F)N1c1ccc(Cl)cc1 (centres undefined)	2%	?	-1%	-64*	7%
CC[C@@]12C(=O)N(c3cccc(Cl)c3)C(=O)N1[C@H](c1cccc(C)c1)[C@@H]1C(=O)N(Cc3ccccc3)C(=O)[C@@H]12	nt	5.2µM*	-1%	-20	4.7µM*
Cc1nn(C)c(C)c1CN(C)S(=O)(=O)c1ccc(F)cc1	2%	-10%	-5%	-34	6%
CCCN(CCC)CCCNC(=S)Nc1ccc2nc(N3CCCC3)cc(C)c2c1	?	?	45µM*	-81*	1.5µM*
COc1ccc(CCN2C(=O)C(Oc3ccccc3C)C2c2ccc3c(c2)OCO3)cc1OC (centres undefined)	2%	58%	3%	61	12µM*
COc1ccccc1NC(=O)C(C)OC(=O)c1cc2ccccc2[nH]1 (centres undefined)	nt	?	-4%	5	9.3µM*
NS(=O)(=O)c1ccc(CCNc2ccc(C(F)(F)F)cn2)cc1	-4%	31%	-4%	-77*	25%
CC(=O)c1ccc(N=Cc2c(O)n(-c3cc(Cl)ccc3N3CCOCC3)c(=O)c3ccccc23)cc1	-2%	nt	-3%	-8	0.66µM*
CC(C)(C)NC(=O)CN(Cc1ccc2c(c1)OCO2)C(=O)CNS(=O)(=O)c1ccccc1	2%	?	-9%	-24	10%
COc1ccc(C)cc1-n1nnnc1SCc1nc(N)nc(N(C)C)n1	nt	nt	nt	-22	nt
CCc1nc2ccc(C(=O)NCCOc3ccc(OC)cc3)cn2c1N(C)Cc1nccn1C	nt	nt	nt	56	nt
CCN(CC)c1nn2c(=O)c(C(=O)NCCc3ccc(C)cc3)cnc2s1	nt	nt	-13%	-64*	nt
CCCCCn1c(Sc2ccccc2)nc2c1c(=O)[nH]c(=O)n2C	0%	0%	-6%	16	-6%
O=C(Nc1ccccc1NC(=O)c1csnn1)c1csnn1	-28%	53%	-3%	19	37%
Cn1cc(Br)c(C(=O)NNC(=O)c2ccc(Br)cc2)n1	0%	?	-2%	48	103%
CCOc1ccccc1C(=O)N/N=C/c1coc2ccc(Cl)cc2c1=O	nt	?	5%	-74*	1%
CCOc1ccc(NC(=O)[C@@H](NC(=O)c2ccccc2Br)C(C)C)cc1	-4%	15µM*	1%	26	nt
COc1ccc(C2=NOC(CNC(N)=S)C2)cc1 (centres undefined)	0%	2.6µM*	3%	39	i
SMILES	FBPA Giardia inh	Pf growth 96h	Sm TGR block	HCMV inh	Pf growth 48h
Nn1cnnc1N/N=C/c1ccccc1C(F)(F)F	?	?	2%	-9	?
O=C(N/C(=C\c1ccc(Br)cc1)C(=O)N1CCOCC1)c1ccc([N+](=O)[O-])cc1	3%	14%	-2%	6	-20%
CCc1nnc(NC(=O)CCC(=O)NC2CCCc3ccccc32)s1 (centres undefined)	-2%	-9%	1%	8	-13%
N#Cc1c(-n2ncnc2-c2ccccc2C(F)(F)F)sc2c1CCCCC2	nt	nt	1%	-69*	nt
CCNC(=O)C1(C)CCN(C(=O)c2c(F)ccc(C)c2F)C1 (centres undefined)	nt	nt	nt	-7	nt
CCOc1ccccc1-c1nc(-c2ccc(NC(=O)Cc3ccc(OC)cc3)cc2)no1	2%	?	1%	2	?
COc1ccccc1-c1ccc(SCC(=O)NCCc2ccccc2)nn1	-3%	?	3%	-13	-17%
COCCn1nnnc1C(c1ccc(OC)c(OC)c1)N1CCN(C(=O)c2ccco2)CC1 (centres undefined)	?	-9%	-2%	4	8%
COC(=O)[C@]12CCCCC=C1N(Cc1ccccc1)C(=O)[C@H](CC(=O)NCCc1ccccc1OC)C2	nt	nt	nt	-11	nt
C[C@H](CO)N1C[C@H](C)[C@H](CN(C)S(C)(=O)=O)OCc2ccccc2-c2c(n(C)c3ccccc23)C1=O	nt	nt	nt	10	nt
CN(C)c1ccc(C(c2nnnn2C(C)(C)C)N2CCN(C(=O)c3ccco3)CC2)cc1 (centres undefined)	0%	-13%	16µM*	50	7%
COc1cccc(C2=C(C(C)=O)Sc3nnc(C4CCCCC4)n3N2C(C)=O)c1	nt	nt	0%	-73*	nt
COc1cc(OC)cc(C(=O)OCc2ccc([N+](=O)[O-])cc2)c1	1%	44%	3%	?	-3%
COc1cc(-c2cc3nc(NCCOc4ccccc4)ccn3n2)cc(OC)c1OC	nt	nt	nt	46	nt
CCCNc1nc2ccccc2n2c(C)nnc12	-3%	9.3µM*	8%	23	8%
COc1cccc(CNS(=O)(=O)c2ccc3c(c2)C(C)(C)C(=O)N3C)c1	nt	12%	6%	nt	8%
O=c1c(-c2cccs2)nc2cncnc2n1C1CC1	4%	nt	nt	nt	nt
CCOC(=O)C(C)n1nc(/C=C/c2ccc(OC)cc2)ccc1=O (centres undefined)	-8%	9.3µM*	-2%	5	?
O=C(Nc1cccnc1)/C(N=Nc1cccnc1)=C(\O)c1ccccc1	-5%	?	-4%	-34	?
CCC(C)(C)n1nnnc1C(c1ccc(O)c(OC)c1)N1CCc2ccccc2C1 (centres undefined)	-24%	0%	0.25µM*	-17	38%
CCOc1ccccc1N1CC(C(=O)N(Cc2nnc(-c3ccccc3Cl)o2)C2CC2)CC1=O (centres undefined)	nt	9.3µM*	-4%	-9	?
Cc1ccc(S(=O)(=O)NOCc2ccccc2)cc1	nt	nt	nt	-1	nt
CCCCN(C)C(=O)c1ccc2c(c1)N(Cc1cccc(Cl)c1)C(=O)c1ccccc1S2=O (centres undefined)	nt	nt	6%	-81*	nt
CCOC(=O)C1(CC2CC2)CCN(Cc2cc(Cl)c(O)c(OC)c2)CC1	-16%	0.37µM*	7%	-15	?
COc1ccc(-c2csc(CCN3N=C(C)CC3=O)n2)cc1	-4%	?	-3%	-8	4.1µM*
